The results in this text go back to PubChem BioAssay (NCATS).

Experiment [1] deals with Zika virus NS2B-NS3 protease (unlinked complex). The experiment in a line: Primary screen GU Rhodamine qHTS for Zika virus inhibitors: Unlinked NS2B-NS3 protease assay (AID 1347159). Also: % is scaled to controls: 0 for no effect and ±100 for the full control effect; nearly all actives have a fitted effect of over 60% in size. The essentials: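 Noncovalent NS2B hydrophilic domain/NS3 protease complex (25 nM final) in 10 mM Tris-HCl pH 8.0, 0.01% Tween 20, preincubated 15 min with compounds (up to 114 microM), then 1.5 microM Rhodamine110 substrate. Fluorescence change over 15 min fitted to 4-parameter Hill.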
For orientation: qHTS replaces the single test concentration by a dilution series.

Experiment [2] can be described thus: Primary qHTS for inhibitors of nuclear receptor binding SET domain protein 2 (NSD2) in an RCH-ACV wild type WT cells (2C) (AID 1645877). Also: nearly all actives have a fitted effect of over 70% in size. Also: potency is read from the fitted curve at half-maximal effect.
Experiment [3] is described as follows: Primary fluorescence-based thiol-reactive (MSTI) qHTS assay for identification of artifact compounds. (AID 1845221).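 Also: thiol-reactive compounds lower the probe fluorescence signal; nearly all actives have a fitted effect of over 65% in size.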 The essentials: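 MSTI probe at 4 uM final in 2% DMSO/PBS pH 7.4; compounds, 1 h at room temperature in dark. Fluorescence Ex/Em 525/598 nm, normalised to Acetyl-MSTI and MSTI, fitted to 4-parameter Hill.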
Experiment [4] is described as follows: Primary redox qHTS assay for identification of artifact compounds. (AID 1845223).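 Also: 0% = DMSO and 100% = reference compound.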 The essentials: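 Amplex Red (25 uM) and HRP (250 mU/mL) in HBSS, with compounds for 15 min, then 250 uM DTT for 30 min, room temperature, dark. Fluorescence 525/598 nm read; normalized to DMSO and 10 uM DA3003; Hill fit.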
The test system of the next experiment is CAOV3. The experiment in a line: Primary qHTS to identify gynecologic anti-cancer compounds using libraries of approved drugs and bioactive compounds (AID 1345084). Also: nearly all actives have a fitted effect of over 55% in size. Also: potency is read from the fitted curve at half-maximal effect. The note with it: Gynecologic cancer cell panel viability, ATPlite luminescence, 48 h; series mostly up to 57.5 µM. The essentials:
(§1)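 Cells, 1,000 per well, plated 16 h, then exposed 48 h at 37 C to compounds. Viability by ATPlite luminescence after 15 min at room temperature.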

Experiment [5] in a line: P-glycoprotein substrates identified in KB-8-5-11 adenocarcinoma cell line, qHTS therapeutic library screen (AID 1346987). Also: nearly all actives have a fitted effect of over 65% in size. Also: potency is read from the fitted curve at half-maximal effect. The essentials:
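KB-8-5-11: colchicine-selected sub-line of KB-3-1 over-expressing P-gp; assay medium lacked colchicine. 72 h drug exposure at 37 degree C, CellTiter-Glo.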

Another experiment deals with CRL-7250. As to the kind of experiment: qHTS assay to identify novel small-molecules to repurpose for Merkel cell carcinoma treatment (AID 1296009). Also: nearly all actives have a fitted effect of over 60% in size. The note with it: MCC and control cell lines, CellTiter-Glo viability, 72 h; series mostly up to 92 µM. The essentials:
(§2)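 Cells exposed to NPC (8-point) and MIPE (11-point) compound dilutions for 72 hr at 37 degree celsius; viability read by CellTiter-Glo luminescence, normalized to no-cell and DMSO in-plate controls.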

The subject of the next experiment is HACAT. The description is as above. The note with it: MCC and control cell lines, CellTiter-Glo viability, 72 h; at 44.8 µM (top of the series) unless noted. The essentials:
as §2
A general note: Cellular ATP, detected with luciferase, serves as a proxy for viable cell number.

Another experiment relates to HeLa. The experiment in a line: Primary qHTS to identify gynecologic anti-cancer compounds using libraries of approved drugs and bioactive compounds (AID 1345084). Also: nearly all actives have a fitted effect of over 55% in size. Also: potency is read from the fitted curve at half-maximal effect. The note with it: Gynecologic cancer cell panel viability, ATPlite luminescence, 48 h; series mostly up to 57.5 µM. The essentials: as §1
In a further experiment the test system is SKOV3. The experiment is described as above. The note with it: Gynecologic cancer cell panel viability, ATPlite luminescence, 48 h; series mostly up to 57.5 µM. The essentials:
as §1

For a further experiment, the system named is KB-3-1. The experiment in a line: Cytotoxic Profiling of Annotated Libraries Using Quantitative High-Throughput Screening (AID 1296008). Also: potency is read from the fitted curve at half-maximal effect; nearly all actives have a fitted effect of over 60% in size. The note with it: Five cell lines viability, CellTiter-Glo ATP luminescence, 48-72 h; max response: stronger effect = lower value. The essentials:
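Compounds were pin-transferred onto cells and incubated 48 or 72 hr at 37 degree Celsius, 95% humidity. CellTiter-Glo was added, plates sat 10 min at room temperature, then ATP-coupled luminescence was imaged as the viability read-out.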

For experiment [6], the target named is Cytochrome P450 2D6 (Homo sapiens) (UniProt P10635). As to the kind of experiment: Cytochrome P450 family 2 subfamily D member 6 (CYP2D6) small molecule antagonists: luciferase biochemical (cell-free) qHTS assay (AID 1645840; active = well fitted curve in the direction sought with a large enough effect in the repeat runs; an effect the other way counts as inactive or inconclusive; also: potency is read from the fitted curve at half-maximal effect; nearly all actives have a fitted effect of over 55% in size). The essentials:
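P450-Glo luminescent screen: recombinant CYP2D6 enzyme–proluciferin substrate mix preincubated with compound 10 min at room temperature, then NADPH regeneration added for 1 h at room temperature. Detection reagent added for 20 min; luciferin light read as relative luminescence units.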

In experiment [7] the target is Catechol O-methyltransferase (Homo sapiens) (UniProt P21964). As to the kind of experiment: Confirmatory Screen for Target Class Profiling of Small Molecule Inhibitors of Methyltransferases (AID 1745852). As to activity change, negative = inhibition: % is scaled to controls: 0 for no effect and ±100 for the full control effect. To be noted: MTase-Glo luminescence, SAH detection, recombinant enzyme; measured here: COMT max response; stronger effect = lower value.
For experiment [8], the target named is Guanidinoacetate N-methyltransferase (Homo sapiens) (UniProt Q14353). The description is as above. To be noted: activity change, negative = inhibition: at 57.3 µM (top of the series) unless noted.
Experiment [9] addresses Nicotinamide N-methyltransferase (Homo sapiens) (UniProt P40261). Described as above. To be noted: MTase-Glo luminescence, SAH detection, recombinant enzyme; measured here: NNMT max response; stronger effect = lower value.
The target of experiment [10] is Phenylethanolamine N-methyltransferase (Homo sapiens) (UniProt P11086). The description is as above. To be noted: MTase-Glo luminescence, SAH detection, recombinant enzyme; measured here: PNMT max response; stronger effect = lower value.
Experiment [11] is described as follows: Primary qHTS to identify inhibitors of SARS-CoV-2 cell entry (AID 1645846; calls by dose curve; also: potency is read from the fitted curve at half-maximal effect; nearly all actives have a fitted effect of over 45% in size). To be noted: activity change, negative = inhibition: at 57.1 µM (top of the series) unless noted. The essentials:
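Entry measured by luciferase signal 48 h after adding SARS-CoV-2-S pseudotyped MLV particles to HEK293-ACE2 cells preincubated 1 h with compounds. Normalisation: bald particles and spike particles.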

Experiment [12] is described as follows: qHTS drug screen for cell cycle checkpoint inhibitors in PARPi-resistant BRCA-mutant ovarian cancer cell lines. (AID 1963452; calls by dose curve). To be noted: PEO1/OlaR viability, CellTiter-Glo luminescence, 96 h, stronger effect = lower value. The essentials:
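PEO1, PEO4 and PEO1/OlaR ovarian cancer cells, 600 per well, exposed 96 h at 37C to a dilution series. Viability read by CellTiter-Glo luminescence, normalized to DMSO and empty wells; activity summarized as Z-AUC.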

Results filed as inconclusive are left out. Calls of active or inactive are those of the source. Unless noted, calls follow the shape of the dose curve; as a rule, active = well fitted curve in the direction sought with a large enough effect; inconclusive = small, poorly fitted or top-dose-only effect, or another doubt; inactive = no such curve, though single readings can be large; an effect the other way counts as inactive or inconclusive.

Sequence of Cytochrome P450 2D6 (Homo sapiens) (P10635 whole entry, looked up): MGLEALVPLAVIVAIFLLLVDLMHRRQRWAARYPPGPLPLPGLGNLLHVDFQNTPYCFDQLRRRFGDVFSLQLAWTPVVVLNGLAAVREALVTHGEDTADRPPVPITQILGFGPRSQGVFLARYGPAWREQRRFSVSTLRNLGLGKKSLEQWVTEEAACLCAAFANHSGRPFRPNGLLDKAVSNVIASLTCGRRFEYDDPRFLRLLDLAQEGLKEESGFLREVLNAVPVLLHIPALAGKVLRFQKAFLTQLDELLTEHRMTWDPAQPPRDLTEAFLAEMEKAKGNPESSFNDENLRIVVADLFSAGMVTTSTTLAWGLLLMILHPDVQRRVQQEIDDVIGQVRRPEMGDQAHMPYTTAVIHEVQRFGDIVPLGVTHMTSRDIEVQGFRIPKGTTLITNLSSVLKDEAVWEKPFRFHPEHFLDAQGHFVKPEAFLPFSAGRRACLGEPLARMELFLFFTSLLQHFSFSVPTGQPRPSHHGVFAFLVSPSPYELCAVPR
Sequence of Phenylethanolamine N-methyltransferase (Homo sapiens) (P11086 whole entry, looked up): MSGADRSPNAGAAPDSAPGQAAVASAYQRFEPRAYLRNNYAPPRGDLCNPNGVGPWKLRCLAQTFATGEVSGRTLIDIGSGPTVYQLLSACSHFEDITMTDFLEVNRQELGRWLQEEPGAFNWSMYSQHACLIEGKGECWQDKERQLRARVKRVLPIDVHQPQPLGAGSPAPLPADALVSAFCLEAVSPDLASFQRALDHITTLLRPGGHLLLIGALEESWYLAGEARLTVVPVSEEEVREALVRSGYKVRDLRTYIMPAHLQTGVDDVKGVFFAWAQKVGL
Sequence of Catechol O-methyltransferase (Homo sapiens) (P21964 whole entry, looked up): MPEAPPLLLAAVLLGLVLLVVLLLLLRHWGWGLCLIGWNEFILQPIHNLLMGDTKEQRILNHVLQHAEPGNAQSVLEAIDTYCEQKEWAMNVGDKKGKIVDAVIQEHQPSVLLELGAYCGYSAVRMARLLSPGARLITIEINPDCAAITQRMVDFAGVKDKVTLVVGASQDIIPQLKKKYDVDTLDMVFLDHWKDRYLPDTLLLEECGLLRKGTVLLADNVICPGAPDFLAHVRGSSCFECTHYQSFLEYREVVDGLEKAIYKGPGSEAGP
Sequence of Nicotinamide N-methyltransferase (Homo sapiens) (P40261 whole entry, looked up): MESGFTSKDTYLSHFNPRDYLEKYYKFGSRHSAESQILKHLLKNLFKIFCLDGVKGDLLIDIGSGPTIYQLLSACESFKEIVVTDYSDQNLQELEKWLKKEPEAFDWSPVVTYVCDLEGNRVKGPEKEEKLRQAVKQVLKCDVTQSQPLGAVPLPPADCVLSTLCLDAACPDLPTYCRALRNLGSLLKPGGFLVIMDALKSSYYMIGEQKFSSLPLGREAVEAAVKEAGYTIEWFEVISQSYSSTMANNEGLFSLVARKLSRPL

Turning to `C[C@]12CC[C@H](O[C@@H]3O[C@H](CO)[C@@H](O)[C@H](O)[C@H]3O[C@@H]3O[C@H](CO)[C@@H](O)[C@H](O)[C@H]3O)CC1=CC[C@@H]1[C@@H]2CC[C@]2(C)[C@@H](C3=CC(=O)OC3)CC[C@]12O`, the Potency entry (in [1]; in [3]; in experiment [4]; with CAOV3) was “inactive” in each case. Also, in experiment [2], the Potency is 4.3 µM (active).
Consider `CC(=O)O[C@H]1CC[C@@]2(CI)C(=CC[C@@H]3[C@@H]2CC[C@]2(C)C(=O)CC[C@@H]32)C1`, for which the Potency result (in experiment [5]; in experiment [3]; with CRL-7250; in the experiment with CAOV3; with HeLa; with SKOV3) was “inactive” throughout. Moreover, in the experiment on HACAT, the outcome is “inactive”.
`CC(C)(C)[C@]1(O)C[C@@H]2OC(=O)C[C@@]23C(=O)O[C@@H]2OC(=O)[C@@H](O)[C@]213`: the Potency result (in experiment [5]; in [1]; in experiment [2]; in experiment [3]; in experiment [4]; with HeLa) was “inactive” each time. The Potency entry in the experiment on SKOV3 is “inactive”.
In the case of `C=C1[C@@H](C)[C@H]2[C@H](Cc3ccccc3)NC(=O)[C@]23[C@H](OC(C)=O)/C=C/[C@](C)(O)C(=O)[C@@H](C)C/C=C/[C@H]3[C@@H]1O`, the Potency is 9.2 µM (active) in experiment [5], 0.258 µM (active) in experiment [2] and 2.59 µM (active) in the experiment with KB-3-1. Moreover, the Potency entry (in experiment [3]; in [4]; with HeLa) was “inactive” in each case.
As to `C[C@@]1(CO)[C@H](O)CC[C@@]2(C)[C@H]1CC[C@H]1C[C@@H]3C[C@@]12CC[C@]3(O)CO`, the Potency in [2] was 2.84 µM (active). The Potency entry (in experiment [3]; in [4]; with CAOV3; with HeLa) was “inactive” throughout.
As for `CCCCN1[C@@H]2CC[C@H]1CC(OC(c1ccc(F)cc1)c1ccc(F)cc1)C2` (stereo not given in full), the Potency entry (in experiment [1]; in experiment [4]; in the experiment with HeLa) was “inactive” throughout. Besides, the Potency in experiment [6] was 169 nM (active); in [2], 9.16 µM (active). In addition, the activity was 0.354% in [7], -14% in experiment [9] and 3.98% in [10]. The activity change, negative = inhibition in experiment [8] was determined as 0%.
For the compound `C[C@@H]1CN(Cc2ccc(F)cc2)CCN1C(=O)COc1ccc(Cl)cc1NC(N)=O`, the values for the Potency (in experiment [11]; in the experiment with SKOV3) were 2.51 µM (active) and 3.16 µM (active), respectively. The Potency result in [4] was “inactive”. Besides, the Z-AUC was -0.0879 (inactive) in experiment [12], -1.28 in experiment [12] (measured here: PEO1 parental Z-AUC) and 0.406 in [12] (measured here: PEO4 Z-AUC).
